HCV inhibitor: inhibitors of hepatitis C virus infection | Huh7.5.1 HCVcc-Cre infection, luciferase reporter, 44 h | Potency, µM (titrated, usually from 41.8 µM), for the others: top-dose activity change, negative = inhibition, usual class: inhibitors | 340,000 tested, 3.4% active | AID 651820
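Infectious HCVcc-Cre (~0.5 moi) was added to cells just after compound, with cells seeded 4 h earlier at 1,000 per well. Luciferase activity after 44 h culture reported infection; substrate was incubated 15 min at room temperature before reading.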
Pf growth 48h: P. falciparum growth inhibition at 48 hours (one generation) | Potency, µM (top dose mostly 28.7 µM), for the others: top-dose activity change, negative = inhibition, hits mostly inhibitors | P. falciparum luciferase growth in erythrocytes, 48 h | 310,000 tested, 5.9% active
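In quantitative HTS format, infected erythrocytes bearing luciferase-reporter parasites were treated for a single generation at 37 C. Luminescence after adding detection reagent served as the growth measure.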
AMA1 RON2 block: inhibitors of Plasmodium falciparum AMA1-RON2 interaction. AlphaScreen AMA1-biotinylated RON2 peptide binding. Potency, µM (top dose mostly 58.2 µM), without a hit: at the top dose activity change, negative = inhibition, actives largely listed as inhibitors. 360,000 tested, 0.2% active;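 note: 0% = vehicle wells and -100% = peptide control; nearly all actives have a fitted effect of over 45% in size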
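AMA1 (3D7) with his tag at 25 nM final met compounds first, then biotinylated RON2 peptide at 25 nM; detection used donor plus acceptor beads, 10 µg/mL apiece, read by AlphaScreen after 30 min at room temperature.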
Pf growth 96h: P. falciparum growth inhibition at 96 hours | P. falciparum luciferase reporter growth, 96 h | Potency, µM (top dose mostly 28.7 µM), for the others: at the top dose activity change, negative = inhibition, actives largely listed as inhibitors | 320,000 tested, 6.9% active | AID 504834
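Compounds incubated with erythrocytes infected by luciferase-expressing P. falciparum (2% hematocrit, 0.05% parasitemia final) for 96 hours, 37 C in 5% CO2. Growth inhibition scored as decreased luciferase luminescence.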
Starred values were filed as active, the others as inactive; u = inconclusive; x = no result shown; [ ] = remark or other dose. In the library only some 11% were active in any assay of this set; here they are far more common. Calls come from the whole dose curve; as a rule, active = well fitted curve in the direction sought with a large enough effect; inconclusive = small, poorly fitted or top-dose-only effect, or another doubt; inactive = no such curve, though single readings can be large; an effect the other way counts as inactive or inconclusive. Unless noted, % is set by controls: 0 for no effect and ±100 for the full control effect; potency is the fitted concentration of half-maximal effect.

SMILES	HCV inhibitor	Pf growth 48h	AMA1 RON2 block	Pf growth 96h
Cc1cccc(C(C(=O)NC2CCCC2)N(C(=O)c2csnn2)C2CC2)c1 (stereo not given)	-1%	0%	0%	-28%
CCCOc1ccccc1NC(=O)CC1Nc2ccccc2NC1=O (stereo not given)	-28%	9.3µM*	25%	27%
CC(=O)N1c2ccc(S(=O)(=O)N3CCC(C(=O)NCCc4ccc(Cl)cc4)CC3)cc2CC1C (stereo not given)	10µM*	u	-1%	6%
Cc1ccc(NC(=O)C2CCN(C(=O)N3CCOc4ccccc43)CC2)cc1	-12%	u	3%	13µM*
Cc1cc2nc3ccc(=[N+](C)C)cc-3sc2cc1N	3.2µM*	0.037µM*	0%	0.033µM*
CC1CCCC(NC(=O)CCC(=O)N2CCOc3ccccc32)C1C (stereo not given)	18%	9%	9%	9.3µM*
Nc1cc2c(cc1Br)-c1ccc(F)cc1C2O (stereo not given)	-18%	x	-7%	x
COc1ccc2cc3cc(C(=O)NCCN4CCN(Cc5ccccc5)CC4)oc3nc2c1	2%	u	8%	11%
COc1ccccc1NC(=S)N=Nc1c(O)[nH]c2ccc(Br)cc12	u	0.93µM*	60%	1µM*
O=C(NC1CCCCCC1)C1CCC(=O)N(Cc2ccccc2F)C1 (stereo not given)	28%	u	3%	u
CCOC(=O)N1CCN(C(C(=O)NC2CCCC2)C(C)C)CC1 (stereo not given)	x	x	-18%	x
Cc1ccc(S(=O)(=O)Nc2ccc3nc(C)sc3c2)cc1	u	u	1%	47%
Cc1c(Cc2ccccc2)c(=O)oc2c(C)c(OC(C)C(=O)NCC3CCC(C(=O)O)CC3)ccc12 (stereo not given)	23%	u	0%	13µM*
CCOc1ccc(NC(=O)CSc2nnc(-c3ccco3)n2C)cc1	-8%	-7%	8%	u
CCN=c1scc(-c2ccco2)n1/N=C/c1ccc(OC)c(O)c1	-17%	17%	u	119%
O=C(NCc1ccccc1F)C(=O)NCC1CCCN1S(=O)(=O)c1cccs1 (stereo not given)	-10%	u	5%	u
O=C1c2ccccc2C(Nc2ccc(-c3nc4ccccc4[nH]3)cc2)N1Cc1ccco1 (stereo not given)	10µM*	u	6%	19%
COc1ccc(CC(=O)N2CCC(Nc3nc4ccccc4n3Cc3ccc(F)cc3)CC2)cc1	u	4.1µM*	-27%	9.3µM*
COc1ccc(C(=O)C(c2ccccc2)N2CCOCC2)cc1 (stereo not given)	15%	u	0%	u
Cc1cc(C)cc(CSc2ccc(S(=O)(=O)N3CCCC3)cn2)c1	u	9.3µM*	18%	9.3µM*
CCn1nc(C)c(CN2CCC(n3nccc3NC(=O)Cc3ccccc3)CC2)c1C	x	-10%	0%	12µM*
CC[C@]12c3[nH]c4ccc(Cl)cc4c3CCN1C(=O)[C@@H](CC(=O)NCc1cccc(C(F)(F)F)c1)C[C@@H]2C(=O)N1CCN(C(=O)C2CC2)CC1	35µM*	x	-7%	x
COC(=O)CN1C(=O)Nc2ccc(Br)cc2C1c1ccccc1 (stereo not given)	-15%	-23%	-11%	3.7µM*
CC1(C)CN(Cc2ccccc2)C(=O)[C@H]1CC(=O)Nc1ccc(Br)cc1	x	x	14%	x
COc1ccc(OCc2cc(-c3ccc(Cl)cc3)no2)cc1	9%	258%	13%	84%
SMILES	HCV inhibitor	Pf growth 48h	AMA1 RON2 block	Pf growth 96h
Cc1onc(-c2ccccc2)c1C(=O)OCC(=O)Nc1ccc2c(c1)OCO2	u	u	-8%	u
CC(C)N1CCc2c(sc(NC(=O)Cc3ccccc3)c2C(N)=O)C1	-17%	u	0%	u
CC(C)CC(NC(=O)OC(C)(C)C)c1cn([C@@H](CCC(=O)OC(C)(C)C)C(=O)N2CCN(C(=O)OC(C)(C)C)CC2)nn1 (stereo not given in full)	13%	u	9%	10µM*
O=C(CN(C1CCCCC1)S(=O)(=O)c1ccccc1)N1CCCC1	20%	5%	10%	-1%
COc1ccccc1NC(=O)C(C)NC(c1ccccc1)c1ccccc1 (stereo not given)	u	13µM*	8%	8.3µM*
O=C(NCCCc1ccccc1)c1ccc(CS(=O)Cc2ccc(Cl)cc2)o1 (stereo not given)	u	21%	-1%	u
COCC(C)OC(=O)c1c(N)n(CC(C)C)c2nc3ccccc3nc12 (stereo not given)	-10%	12µM*	53%	x
COc1cc(NC(=O)CCNS(=O)(=O)c2ccc3c(c2)CCC(=O)N3)cc(OC)c1	43%	5%	0%	5%
CC(=O)Nc1nc(C)c(-c2csc(Nc3cccc(C(C)=O)c3)n2)s1	10µM*	x	15%	7%
Cc1cccc(-c2cc3nc(C)cc(=O)n3[nH]2)c1	x	x	1%	x
Cc1cc(C)c2cc(CN(CCO)C(=O)Nc3ccc(Cl)cc3)c(=O)[nH]c2c1	-24%	9.3µM*	5%	u
Cc1cc(-c2csc(NC(=O)c3cccc(S(=O)(=O)N(C)C)c3)n2)c(C)n1-c1ccccc1	u	8.3µM*	10%	12µM*
CCOc1ccc(NS(=O)(=O)c2ccc(C(=O)NCC(c3ccc(OC)cc3)N3CCOCC3)cc2)cc1 (stereo not given)	u	-26%	-1%	u
COc1ccc(C(=O)C2CCCN(C(=O)CCC3=NNC(=O)CC3)C2)c(C)c1 (stereo not given)	-14%	0%	-3%	10µM*
CCOC(=O)/C=C(\C)Sc1cc(=O)oc2ccccc12	u	u	-15%	u
Nc1ccn(C2OC(COC(=O)C34CC5CC(CC(C5)C3)C4)C(O)C2O)c(=O)n1 (stereo not given)	-15%	x	-3%	x
O=C(NC(O)C(=O)c1ccccc1)c1ccccn1 (stereo not given)	6%	-20%	3%	-5%
CCCCCCSc1ccc([C@H]2N[C@@](Cc3ccccc3)(C(=O)OC)[C@H]3C(=O)N(CC)C(=O)[C@@H]23)cc1	16%	0.83µM*	0%	0.47µM*
COc1cc(-c2ccccc2)[nH]c(=S)n1	-2%	35%	107%	7.4µM*
S=C(NCC1CCCO1)N1CCN(Cc2ccccc2Cl)CC1 (stereo not given)	-12%	-5%	-5%	0%
COc1ccc2[nH]c(=O)c(CN(C(=O)C3CCCO3)c3cccc(C)c3)cc2c1 (stereo not given)	12%	11%	x	8.3µM*
COc1ccc(-c2nnc(SCC(=O)N3CCCc4ccccc43)o2)cc1OC	10%	-8%	11%	12µM*
CCOc1ccccc1CNC(=O)C1CCCN(c2nnc(C)c3c(C)n(-c4ccccc4)nc23)C1 (stereo not given)	u	13µM*	15%	38%
CCON=O	x	-75%	x	2.7µM*
Cc1[nH]c2ccc(F)cc2c(=O)c1SC(F)(F)C(F)F	u	13µM*	13%	-15%
COc1ccc(-c2cn[nH]c2-c2ccc(OCC(=O)NN)cc2O)cc1	-3%	u	95%	u

Screening results (PubChem BioAssay)
